Source: PubChem
In the library only some 15% were active in any assay of this set; here they are far more common.
DT40 TDP1 CPT: qHTS for Inhibitors of human tyrosyl-DNA phosphodiesterase 1 (TDP1): qHTS in cells in presence of CPT | chicken DT40 Tdp1-/-;hTDP1 cells + 20 nM CPT, ATP luminescence, 48 h | Potency, µM (top dose mostly 46.2 µM), without a hit: at the highest dose activity change, negative = growth inhibition, hits mostly inhibitors | hit rate 12% among 420,000; note: nearly all actives have a fitted effect of over 55% in size
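Chicken DT40 Tdp1-/- cells stably complemented with human TDP1 were seeded at 400 cells/well in medium containing 20 nM camptothecin, exposed to pin-transferred compounds, and grown at 37 °C for at least 48 hr. Viability was read as ATP luminescence.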
DT40 TDP1 no CPT: qHTS for Inhibitors of human tyrosyl-DNA phosphodiesterase 1 (TDP1): qHTS in cells in absence of CPT; AID 686978, 2013; Potency, µM (series often up to 46.2 µM), inactives show at the highest dose activity change, negative = growth inhibition, hits mostly inhibitors; DT40 Tdp1-/- hTDP1 cells, no CPT, ATP luminescence, 48 h; hit rate 15% among 420,000; note: nearly all actives have a fitted effect of over 55% in size
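Growth kinetics read by CellTiter-Glo luminescence after ≥48 hr at 37 °C. Cells: DT40 Tdp1-/- stably carrying human TDP1, 400 per well, compound exposure in the absence of CPT (DMSO vehicle).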
VP16 counter: VP16 counterscreen qHTS for inhibitors of ROR gamma transcriptional activity. Drosophila S2 Gal4-VP16 UAS-luciferase, luminescence, 20 h. hit rate 3.5% among 310,000. Potency, µM (series often up to 53.6 µM), inactives show at the highest dose activity, negative = inhibition, most hits filed as inhibitors;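 note: Gal4-VP16 expression switched on by copper sulfate through the metallothionein promoter; nearly all actives have a fitted effect of over 50% in size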
RORgamma inh: qHTS for inhibitors of ROR gamma transcriptional activity; Nuclear receptor ROR-gamma (Mus musculus), P51450; Drosophila S2 Gal4-RORgamma UAS-luciferase reporter, 20 h; Potency, µM (titrated, usually from 53.6 µM), without a hit: top-dose activity change, negative = inhibition, most hits filed as inhibitors; hit rate 5.4% among 310,000; note: nearly all actives have a fitted effect of over 60% in size
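Drosophila S2 cells stably expressing Gal4-DBD/mouse RORγ fusion under metallothionein promoter plus UAS-luciferase; compound 1 h, then 700 uM CuSO4 induction for 20 h at ambient temperature; inhibition read as reduced luminescence.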
ELG1 DNA repair: qHTS screen for small molecules that inhibit ELG1-dependent DNA repair in human embryonic kidney (HEK293T) cells expressing luciferase-tagged ELG1; hit rate 2.3% among 330,000; HEK293T ELG1-luciferase reporter, luminescence, 16 h; DNA damage induced by 5-fluorouridine; AID 504467, 2011; Potency, µM (titrated, usually from 46.1 µM), for inactives: top-dose activity change, negative = inhibition, hits mostly inhibitors; note: nearly all actives have a fitted effect of over 55% in size
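Reporter activity after DNA damage by 5-fluorouridine is monitored. Compound-treated cells incubate 16 hr at 37 °C, then ONE-Glo is added for 30 min before luminescence reading.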
ALOX12 inh: Primary qHTS assay for inhibitors of human arachidonate 12S-lipoxygenase (ALOX12): Round 2; Polyunsaturated fatty acid lipoxygenase ALOX12 (Homo sapiens), P18054; purified 12hLO, xylenol orange hydroperoxide absorbance; Potency, µM (titrated, usually from 108 µM), inactives show at the top dose activity change, negative = inhibition, actives largely listed as inhibitors; hit rate 1.1% among 580,000; AID 1671190, 2021
Target sequence (P18054 whole entry, looked up): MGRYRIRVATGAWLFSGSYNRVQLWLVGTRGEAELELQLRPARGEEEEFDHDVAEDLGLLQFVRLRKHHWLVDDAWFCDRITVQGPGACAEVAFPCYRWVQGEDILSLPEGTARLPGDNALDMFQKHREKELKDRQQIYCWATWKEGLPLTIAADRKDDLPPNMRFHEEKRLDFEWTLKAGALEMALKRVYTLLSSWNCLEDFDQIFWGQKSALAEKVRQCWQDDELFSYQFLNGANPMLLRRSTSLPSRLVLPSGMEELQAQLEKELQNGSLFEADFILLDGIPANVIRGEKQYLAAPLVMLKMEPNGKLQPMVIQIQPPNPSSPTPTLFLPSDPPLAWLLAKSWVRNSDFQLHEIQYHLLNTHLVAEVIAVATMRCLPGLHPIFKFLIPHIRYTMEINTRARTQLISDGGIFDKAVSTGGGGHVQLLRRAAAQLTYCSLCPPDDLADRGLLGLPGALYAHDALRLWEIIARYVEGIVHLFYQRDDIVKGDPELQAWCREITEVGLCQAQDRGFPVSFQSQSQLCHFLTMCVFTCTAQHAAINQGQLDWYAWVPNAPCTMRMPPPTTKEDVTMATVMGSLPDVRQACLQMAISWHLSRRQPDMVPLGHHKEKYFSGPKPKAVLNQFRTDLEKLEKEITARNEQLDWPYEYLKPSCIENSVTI
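Purified human 12hLO at 150 nM in 25 mM Hepes, 0.01% Triton X-100, pH 7.0, preincubated 15 min at room temperature with compound. Reaction started with 40 uM arachidonic acid, 30 min at room temperature. Hydroperoxide measured by Fe-xylenol orange, 573/405 nm absorbance ratio.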
Starred values were filed as active, the others as inactive; ? = inconclusive; · = no result given; [ ] = dose if it differs, or a comment. Calls come from the whole dose curve; as a rule, active = well fitted curve in the direction sought with a large enough effect; inconclusive = small, poorly fitted or top-dose-only effect, or another doubt; inactive = no such curve, though single readings can be large; an effect the other way counts as inactive or inconclusive. % is set by controls: 0 for no effect and ±100 for the full control effect; potency is the fitted concentration of half-maximal effect.

SMILES | DT40 TDP1 CPT | DT40 TDP1 no CPT | VP16 counter | RORgamma inh | ELG1 DNA repair | ALOX12 inh
CCN(CC)c1ccc(/C=N/NC(=O)Nc2nonc2N)cc1 | -9.3% | -19.1% | -99.1% | 7.08µM* | ? | 24.0%
CCOC(=O)N1CCN(C(=O)C(NC(=O)c2ccc(CC)cc2)C(C)C)CC1 (configuration not stated) | 8.2µM* | 5.8µM* | -11.7% | ? | ? | 2.8%
COC(=O)c1cc(CN2CCN(c3ccccc3C)CC2)ccc1O | ? | ? | 2.6% | -11.8% | 23.1µM* | ?
O=C(COC(=O)c1ccccc1)Nc1ncc([N+](=O)[O-])s1 | -1.7% | ? | · | · | 13.2% | 39.8µM*
COc1ccccc1N1CC=C(c2cccc([N+](=O)[O-])c2)NC1=O | 2.8% | 10.1% | 7.3% | 24.5% | 0.0% | 0.0%
C=CCn1c(=O)c(C(=O)Nc2ccc(C)cc2)c(O)c2ccccc21 | 18.4µM* | 11.6µM* | 1.8% | -15.2%[1.91 µM] | ? | 15.8%
COc1ccc(/C=C/C(=O)c2ccc(C(=O)/C=C/c3ccc(OC)c(OC)c3)cc2)cc1OC | 7.31µM* | 5.8µM* | ? | ? | ? | 0.0%
CC(C)c1onc(C(=O)Nc2cccnc2Cl)c1[N+](=O)[O-] | 23.1µM* | ? | 8.1% | 21.2% | 7.5% | 0.4%
COc1ccc(C(C)(C)C)cc1NC(=O)c1[nH]c(C)c(C(C)=O)c1C | -1.5% | 16.4µM* | -12.6% | 2.3% | 5.8µM* | ?
CCOC(=O)c1cccc(NC(=O)c2cc3cc4ccc(C)cc4nc3s2)c1 | 14.6µM* | 14.6µM* | · | · | · | -15.8%
CCCC1NC(=O)c2cc3ccccc3cc2-n2c1nc1ccc(C)cc1c2=O (configuration not stated) | ? | 18.4µM* | · | · | · | 32.8%
CCCn1c(=O)c(C(=O)NCCc2ccc(Cl)cc2)c(O)c2ccccc21 | ? | ? | ? | 14.1µM* | -1.0% | 0.0%
Nc1cnc(Nc2ccc(Br)cc2)nc1N | ? | 14.6µM* | 24.0% | 36.6% | ? | 13.3%
CCOc1ccccc1N1CCN(C(=O)CSc2ccc3c(c2)OCCO3)CC1 | -16.3% | ? | · | · | -15.6% | ?
COc1ccc2[nH]c3c(c2c1)CCNC31CCN(C(=O)C2CCN2C2CCCCC2)CC1 (configuration not stated) | · | · | · | · | · | 31.2%
COc1cc(C2CC(=O)Nc3c(-c4ccccc4)nsc32)cc2c1OCO2 (configuration not stated) | · | · | · | · | · | 61.3%
O=C(CN(Cc1ccccc1)S(=O)(=O)c1ccccc1)N/N=C/c1ccccc1[N+](=O)[O-] | ? | 20.6µM* | 0.8% | ? | ? | 3.4%
CN1CCN(C(=S)Nc2ccc(Cl)cc2Cl)CC1 | -11.8% | ? | 14.5% | -24.2% | 13.9% | -22.6%
COc1cc(C2CC(=O)Oc3cc4c(cc32)OCO4)cc(OC)c1OC (configuration not stated) | -22.2% | -6.9% | 6.1% | -12.2% | ? | ?
O=C(CNC(=O)c1ccc(Cl)cc1)c1ccc(Br)cc1 | 27.2% | -0.1% | 19.8% | 23.6% | 16.9% | 2.9%
O=C(CC1Sc2ncnn2C1=O)Nc1ccccc1 (configuration not stated) | 7.31µM* | 14.6µM* | 2.9% | ? | -23.2% | -10.1%
N#Cc1cccc(OCc2nc3c(n2Cc2ccccc2)C(=O)N(Cc2ccccc2F)CCN3)c1 | · | · | · | · | · | 42.5%
CC(C)C(=O)N(Nc1nc2ccccc2s1)C(=O)C(C)C | -6.8% | 6.5% | -15.2% | 3.3% | 10.0% | -16.3%
CCOc1ccc(CCCNC(=O)c2c(C)cc(C)n(C)c2=O)cc1OCC | · | · | · | · | · | 28.3%
C[n+]1c(/C=C/c2ccc(N)cc2)sc2ccccc21 | 17.8µM* | ? | · | · | · | ·
SMILES | DT40 TDP1 CPT | DT40 TDP1 no CPT | VP16 counter | RORgamma inh | ELG1 DNA repair | ALOX12 inh
CN1CCN(c2ccc(NC(=O)c3ccccc3Cl)nc2)CC1 | · | · | · | · | · | 15.1%
COc1ccc(-c2c(-c3cc(OC)cc(OC)c3)n(C)c3ccc(-c4ccc(OC)c(F)c4)cc23)cc1 | -22.9% | ? | · | · | ? | -10.0%
CN(C)CCCN(C(=O)c1cccc(C(F)(F)F)c1)c1nc2ccc(F)cc2s1 | · | · | · | · | · | 35.5µM*
CC(=O)Nc1ccc(NC(=O)CCn2c(=S)oc3ccccc32)cc1 | -9.7% | 20.5% | 8.1% | -3.3% | ? | ?
CCOc1ccc(/C=N/n2c(-c3ccccc3)n[nH]c2=S)cc1 | ? | ? | ? | 1.58µM* | -2.4% | ?
CC(C)c1onc(C(=O)NCc2ccc(Cl)cc2)c1[N+](=O)[O-] | ? | ? | -15.8% | 5.5% | 12.3% | -18.5%
CN1CCC(N(C)C(=S)NC(=O)C23CC4CC(CC(C4)C2)C3)CC1 | 1.9% | -4.3% | ? | ? | 6.9% | -26.0%
O=C(NCc1ccccc1)NC[C@H]1Cn2c(-c3ccc(Cl)cc3)cnc2CO1 | · | · | · | · | · | 3.3%[176 µM]
COc1nc2ccccc2nc1N1CCC(C(=O)Nc2cccc(C)c2)CC1 | · | · | · | · | · | 6.0%
COc1ccc(C2NC(=O)NC(C)=C2C(=O)OCc2ccc3c(c2)OCO3)cc1OC (configuration not stated) | ? | ? | -6.2% | 29.7% | 10.3µM* | -24.8%
O=C(Cc1ccc([N+](=O)[O-])cc1)NCc1ccccn1 | 4.61µM* | 2.91µM* | -9.3% | ? | 10.7% | 7.2%
CC1=C[C@@H](CNC(=O)c2ccc(C#N)cc2)[C@H](C(C)C)C[C@H]1CC(=O)NCCN(C)C | · | · | · | · | · | 12.0%[176 µM]
O=C(N[C@H]1CO[C@H]2[C@@H]1OC[C@@H]2n1cc(CC2CCCCC2)nn1)C1CCCCC1 | · | · | · | · | · | 20.1%[176 µM]
